# Sampled rows, rich in hits. Any-hit rate of the full collection: about 19%.
# DT40 TDP1 no CPT: qHTS for Inhibitors of human tyrosyl-DNA phosphodiesterase 1 (TDP1): qHTS in cells in absence of CPT; DT40 Tdp1-/- hTDP1 cells, no CPT, ATP luminescence, 48 h; Potency, µM (series often up to 46.2 µM), for the others: at the highest dose activity change, negative = growth inhibition, usual class: inhibitors; actives 15% (n = 420,000); note: potency is the fitted concentration of half-maximal effect; nearly all actives have a fitted effect of over 55% in size
#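 Growth of hTDP1-complemented DT40 Tdp1-knockout cells is measured by ATP luminescence after at least 48 hr compound exposure at 37 °C, with DMSO substituting for the 20 nM CPT used in the parallel screen.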
# HT1080NT lethal: kills 2HG-producing HT-1080-NT fibrosarcoma cells; HT-1080-NT fibrosarcoma viability, CellTiter-Glo ATP luminescence, 48 h; Potency, µM (highest dose often 46.1 µM), for inactives: top-dose activity, negative = less viability, most hits filed as cytotoxic; actives 1.6% (n = 360,000); AID 686970;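 note: NT is the 2HG producing partner of a matched IDH1 knockdown line; potency is the fitted concentration of half-maximal effect; 0% = DMSO-treated cells and -100% = media-only wells without cells; nearly all actives have a fitted effect of over 55% in size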
#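 A 48-hour cytotoxicity screen used HT-1080-NT cells plated 2 hours before compound delivery. ATP-based CellTiter-Glo luminescence measured viability, normalized to DMSO and no-cell controls.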
# HT1080 IDH1KD tx: toxicity to HT-1080 IDH1 knockdown cells (counter line). HT-1080 IDH1 knockdown viability, ATP luminescence, 48 h. Potency, µM (doses to about 46.1 µM), without a hit: at the highest dose activity, negative = toxicity, actives largely listed as cytotoxic. actives 2% (n = 360,000);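 note: potency is the fitted concentration of half-maximal effect; 0% = DMSO wells and -100% = cell-free medium wells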
#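 IDH1KD HT-1080 cells, 750/well, RPMI + 5% FBS; compound pinned after 2 h settling; 48 h, 37 °C; CellTiter-Glo luminescence; % activity normalised to DMSO and no-cell wells; curves fitted, classed by r2 and efficacy.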
# IL-1B inflam inh: inhibitors of inflammasome signaling (IL-1 beta secretion); actives 4.7% (n = 360,000); AID 743279; activity change, % at 57.5 µM; THP-1 LPS/ATP IL-1B secretion, AlphaLISA, 16 h; stronger effect = lower value; in the data active = activity change below about -50%; inconclusive = mostly about -30% to -49%
#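 THP-1 cells pretreated 1 hr with compounds (up to 57.5 uM final), then stimulated with LPS (250 ng/mL final) plus ATP (1.25 mM final); secreted IL-1B measured by AlphaLISA after 16 hr, decreased signal indicating inhibition.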
# DT40 TDP1 CPT: growth inhibition of DT40 Tdp1-/-;hTDP1 cells with camptothecin (screen for TDP1 inhibitors) | chicken DT40 Tdp1-/-;hTDP1 cells + 20 nM CPT, ATP luminescence, 48 h | Potency, µM (titrated, usually from 46.2 µM), without a hit: at the top dose activity change, negative = growth inhibition, usual class: inhibitors | actives 12% (n = 420,000) | AID 686979; note: potency is the fitted concentration of half-maximal effect; nearly all actives have a fitted effect of over 55% in size
#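 Cell growth measured by CellTiter-Glo luminescence after a minimum 48 h, 37 C compound exposure with 20 nM CPT in Tdp1-knockout DT40 cells stably expressing hTDP1, seeded 400/well; qHTS titration format.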
# * = called active by the depositor; ? = inconclusive; . = not tested or not shown. Unless noted, calls come from the whole dose curve; as a rule, active = well fitted curve in the direction sought with a large enough effect; inconclusive = small, poorly fitted or top-dose-only effect, or another doubt; inactive = no such curve, though single readings can be large; an effect the other way counts as inactive or inconclusive. Unless noted, % is set by controls: 0 for no effect and ±100 for the full control effect.
SMILES,DT40 TDP1 no CPT,HT1080NT lethal,HT1080 IDH1KD tx,IL-1B inflam inh,DT40 TDP1 CPT
CCOC(=O)CS(=O)(=O)c1ccc(O)cc1,-0.6%,-0.1%,3.6%,-91.6*,-1.5%
Fc1ccc(N/N=C/c2cccnc2)c(F)c1,6.2%,?,14.6µM*,-25.5,-18.4%
CC1(OC(=O)CCc2ccccc2)C(=O)C=C2C=C(c3ccc(C#N)cc3)N(C3CCCC3)C=C2C1=O (centres undefined),14.6µM*,-5.9%,-2.6%,12.6,23.1µM*
O=c1cc(-c2cccc(F)c2)oc2ccccc12,?,19.2%,-10.4%,-2.0,?
CN1CCN(C(=O)C2=C[C@H](c3coc4ccccc4c3=O)C[C@H](OCCCCO)O2)CC1,-3.8%,12.6%,8.0%,0.4,4.8%
Cn1c(C(=O)NC2CC2)cc2c(=O)n(C)c3ccccc3c21,?,-3.3%,-1.5%,-63.3*,?
COc1cc(OC)c(-c2nn3c(-c4ccco4)nnc3s2)cc1OC,14.6µM*,-4.6%,-11.5%,-17.7,?
O=C(Cn1ccccc1=S)c1ccc(Cl)c(Cl)c1,-20.7%,-2.7%,-1.4%,-81.2*,-2.2%
CN(C(=O)c1ccc(NC(=O)Cc2ccc(NC(=O)C3CCN(C(=O)C4CC4)CC3)cc2)cc1)C1CCCC1,-20.3%,?,-4.2%,-11.4,-26.5%
CN(C(=O)/C=C/c1cnc2ccccc2c1)C1CCCCC1,?,28.0%,23.0%,-57.9*,-19.2%
O=C(NCC(O)c1ccc([N+](=O)[O-])cc1)C(c1ccccc1)c1ccccc1 (centres undefined),?,0.1%,-8.0%,-1.8,?
COc1ccc(CCNC(=O)C2(C)CCC(=O)N2CCC(C)C)cc1OC (centres undefined),-8.3%,3.2%,7.6%,5.5,9.5%
COc1ccc(-c2nc3ccccc3n2Cc2ccc(C)cc2)cc1,?,?,?,-26.0,16.4µM*
CC1=CC(C)(C)NC(=S)N1c1ccc(C)cc1,23.1µM*,?,11.2µM*,7.9,20.6µM*
COc1cc(CNC(C)(C)CO)cc(Br)c1OCc1ccc(Cl)cc1,?,?,?,-114.4*,?
CCOC(=O)c1c(C)c(C(=O)NCCc2ccc(OC)cc2)c(C)n1CC,?,.,.,.,-8.1%
COc1ccccc1-c1cc(C(=O)N/N=C\c2cnn(C)c2C)c2ccccc2n1,?,-7.2%,-4.6%,13.7,?
O=C(C=NNc1ccccc1)c1ccccc1,-23.0%,-15.9%,-27.7%,7.2,-17.0%
COCCCNC(=O)C[C@H]1C[C@H](C(=O)N(C(C)C)C(C)C)[C@@]2(C)c3[nH]c4ccc(Cl)cc4c3CCN2C1=O,8.2µM*,-7.9%,1.2%,5.2,11.6µM*
CC(=O)c1c(C)[nH]c(C(=O)OCCCCN2C(=O)c3ccccc3C2=O)c1C,4.11µM*,-8.3%,?,17.2,8.2µM*
CCC1C(=O)CC(c2ccco2)NC1c1ccco1 (centres undefined),10.9%,19.1%,20.0%,-15.9,3.4%
CN(C)c1nc(OCCNC(=O)Nc2ccc(Cl)cc2)nc(N(C)C)n1,-13.8%,3.7%,5.2%,2.8,-16.5%
CC(C)c1ccc(C(=O)Nc2ccc(-c3nc4ccccc4s3)c(Cl)c2)cc1,7.31µM*,.,.,.,6.51µM*
Cn1nc(C(=O)NCCc2ccc(Cl)cc2)c2c1-c1ccccc1S(=O)(=O)C2,29.1µM*,-13.0%,-17.6%,-5.2,?
CN1CCN(c2ccc(-c3cc(NC=O)c4ncc(-c5ccc(F)cc5)n4c3)cc2)CC1,?,?,?,-12.2,14.6µM*
CN(C)S(=O)(=O)c1ccc(N2CCCC2)c(C(=O)Nc2nc3ccc(F)cc3s2)c1,-29.7%,-17.6%,-26.3%,-50.9*,-21.0%
Cc1ccc(C)c(NC(=O)CCc2nnc3ccc(NCc4ccco4)nn23)c1,-2.2%,0.4%,0.0%,3.8,5.0%
Cc1cc2ccccc2n1CCNC(=O)c1ccc(Br)cc1,20.6µM*,.,.,.,?
O=C(COc1ccc2c(c1)oc(=O)c1ccccc12)NCC1CCC(C(=O)O)CC1 (centres undefined),-2.1%,5.6%,7.9%,-13.9,5.4%
Cc1c(OCC(=O)NCC(O)c2ccccc2)ccc2c(-c3ccccc3)cc(=O)oc12 (centres undefined),?,-4.1%,-13.6%,-62.6*,?
